# In all, about 48,000 compounds went through this assay and about 13,000 (27%) showed an effect of 50% or more. The list shows a part of the results.
# Tested on: Wolbachia pipientis
# Assay: Anti-Wolbachia Cell-Based Screen
# Assay type: functional
# Parameters: scale not given: in the data most compounds retested in dose-response had high values
# Details: 5 µM
row,SMILES,Percent Effect
1,CCc1nc(CN2CCN(C(=O)c3csc(C(C)C)n3)CC2)no1,-9.148%
2,CCC(C)(NCC(=O)Nc1nc(C)cs1)c1nc(C)cs1 (stereo not drawn),-9.944%
3,Cc1cnn(C2CCCN(C(=O)CCc3cnn(C)c3)C2)c1 (stereo not drawn),94.12%
4,CN(CC1CCCN1C)c1nccc(C2CCCC2)n1 (stereo not drawn),25.37%
5,CCNC(=O)NC(=O)C(C)Nc1ccccc1OCCOC (stereo not drawn),1.487%
6,Cc1cnc(C(=O)N2CCOCC2C)cn1 (stereo not drawn),99.05%
7,CCOCC1CC2(CCN(C(=O)c3ccccn3)CC2)CO1.O=C(O)C(F)(F)F (stereo not drawn),-17.18%
8,Cc1cc(C)nc(NCCSc2cnn[nH]2)n1,5.167%
9,O=C(c1cn(-c2cc(N3CCOCC3)ncn2)cn1)N1CCSCC1,-13.27%
10,CCN(CC)Cc1ccc(CNC(=O)C(C)(C)n2cc(Br)cn2)cc1,25.74%
11,CC(=O)NCC(=O)N1Cc2nccn2CC(COc2cccnc2)C1.O=C(O)C(F)(F)F (stereo not drawn),111.9%
12,O=C(Cc1cn2ccsc2n1)N1CCOCC(O)(CN2CCCC2)C1 (stereo not drawn),4.067%
13,Cc1nnc(NC(=O)CN(C)CC2CCCN2c2cccnn2)s1 (stereo not drawn),-3.874%
14,Cc1cnn(CC2CCCN2C(=O)CCc2ccncc2)c1 (stereo not drawn),138.1%
15,O=C1[C@H]2CC[C@H](CN(Cc3nnc(C4CC4)o3)C2)N1Cc1cscn1,105.2%
16,COc1cc(Cl)ccc1CNC(=O)N1CCC(n2cncn2)CC1,88.5%
17,CC1CN(C)c2ccccc2CN1C(=O)CSc1ccncc1 (stereo not drawn),-15.08%
18,O=C(c1cc2c([nH]c1=O)CCC2)N1CCCCC1c1cccc(F)c1 (stereo not drawn),-12.81%
19,CCC(CO)N(Cc1ccco1)C(=O)c1ccc(F)cc1Cl (stereo not drawn),-20.92%
20,Cc1ccc(-c2cn3c(n2)CO[C@@H](CNCc2nccs2)C3)cc1,-9.469%
21,Fc1cnc(N2CCOC3(CCN(Cc4ccsc4)CC3)C2)nc1.O=C(O)C(F)(F)F.O=C(O)C(F)(F)F,-10.48%
22,CC(C)Oc1ncccc1CNC(=O)c1cc[nH]n1,6.018%
23,COc1cc(OC)c(-n2nnc(C(=O)O)c2C)cc1Cl,-3.799%
24,CCN(CC)c1ccc(CNS(=O)(=O)C2CCOCC2)cc1F,0.7913%
25,O=C(CCn1cncn1)NCC1CCCC1,2.005%
26,Cn1nc(CNC(=O)c2ccc(OC(F)(F)F)cc2)c2c1CCOC2,101.2%
27,CCCc1cc(NCCCC2CCOC2)n2nccc2n1 (stereo not drawn),-21.79%

row,SMILES,Percent Effect
1,O=C1CC(c2ccsc2)c2sc(C(=O)O)c(-c3ccccc3)c2N1 (stereo not drawn),15.35%
2,Cc1nccn1CCCn1cncc1-c1ccc2c(c1)CC(C)N2C.Cl (stereo not drawn),92.09%
3,Cn1cc(CN2CCCn3cnc(CN4CCCC4=O)c3C2)cn1,-11.95%
4,COc1ccc2c(c1)OCC(Cc1ccnc(N)n1)C2 (stereo not drawn),-14.38%
5,CCOCC1c2c(cnn2C)CCN1C(=O)c1cc(C)on1.O=C(O)C(F)(F)F (stereo not drawn),118%
6,O=C(O)C(F)(F)F.O=C(O)C(F)(F)F.O=C1[C@@H]2CCN(C3CCOCC3)C[C@@H]2OCCN1Cc1cccnc1,1.497%
7,Cc1nc(C)n(CC2CCCN2Cc2ccc(F)cc2C#N)n1 (stereo not drawn),-2.788%
8,CCN(C(=O)COC)C(c1cccnc1)c1ccc2c(c1)CCO2 (stereo not drawn),2.856%
9,CCOCC(O)CN1CCN(C(=O)c2cnc3n[nH]c(C)c3c2)CC1 (stereo not drawn),-0.1708%
10,COC(=O)C1CCCCN1Cc1cccc(C(=O)NCc2ccco2)c1 (stereo not drawn),0.7191%
11,CN(C(=O)CC1=CCCCC1)C1CCCN(C2Cc3ccccc3C2)C1 (stereo not drawn),-26.45%
12,O=C(CCc1ccncc1)NCc1csc(Br)c1,90.69%
13,CN1CCN(C2CCN(CCOc3ccccc3)CC2)C1=O,94.15%
14,CC(=O)NCCNC(=O)c1ccc(C)c(-n2cccc2)c1,112.1%
15,COC(=O)C(C)Sc1nnnn1C1CCOCC1 (stereo not drawn),-41.77%
16,CCCc1nnc2sc(C3CCS(=O)(=O)CC3)nn12,102.2%
17,COc1cccc(-c2n[nH]c3c2CN(C(=O)c2ccncc2)CC3)c1,-11.9%
18,CC(C)(C)n1ncc(NCC(O)c2ccc(F)c(F)c2)c(Cl)c1=O (stereo not drawn),100.9%
19,Cc1cnccc1N1CCCN(Cc2ccc(-c3cc[nH]n3)o2)CC1,39.38%
20,CCN(Cc1cc(F)c(OC)c(Cl)c1)Cc1nc(COC)no1,-30.92%
21,Cc1nc(CCNC(Cc2ccncc2)C(F)(F)F)cs1 (stereo not drawn),-2.78%
22,COCCO[C@H]1CCN(Cc2ccoc2)[C@H]1Cc1cccnc1,85.57%
23,O=C(O)C(F)(F)F.O=C(O)C(F)(F)F.O=C1CCC2(CCCN(Cc3nccs3)C2)N1CC1CC1 (stereo not drawn),-83.2%
24,CN(Cc1nc(CC2CC2)no1)CC1Cc2ccccc2O1 (stereo not drawn),1.11%
25,N[C@H]1CC[C@@H](CN2CCCn3nc(CNC(=O)C4CCC4)cc3C2)CC1,11.2%
26,O=C(NCc1cccs1)C1CCCN(c2cc(-n3cncn3)ncn2)C1 (stereo not drawn),-5.792%
